# An excerpt weighted towards active compounds, which were near 1.2% of everything screened.
# Platelet DG rel = platelet dense granule release activity. human platelet-rich plasma, SFLLRN dense granule ATP release, luminescence. inhibition, %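 (compounds screened at 7.5 µM in platelet-rich plasma)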. hit rate 0.22% among 300,000;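 active means mean replicate score, as percent of positive control, at or above 50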
# NTR1 ag = NTR1 (human) agonism. activation, % at 20 µM. AID 493036. hit rate 0.17% among 330,000. NTR1-U2OS beta-arrestin-GFP spot imaging, agonist mode. P30989;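 active means activation at or above 40% of the spot to cytoplasm intensity ratio, with at least 20 cells analyzed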;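 further: 0% = DMSO without peptide and 100% = 100 nM NTR1 peptide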
# Target sequence (P30989 whole entry, looked up): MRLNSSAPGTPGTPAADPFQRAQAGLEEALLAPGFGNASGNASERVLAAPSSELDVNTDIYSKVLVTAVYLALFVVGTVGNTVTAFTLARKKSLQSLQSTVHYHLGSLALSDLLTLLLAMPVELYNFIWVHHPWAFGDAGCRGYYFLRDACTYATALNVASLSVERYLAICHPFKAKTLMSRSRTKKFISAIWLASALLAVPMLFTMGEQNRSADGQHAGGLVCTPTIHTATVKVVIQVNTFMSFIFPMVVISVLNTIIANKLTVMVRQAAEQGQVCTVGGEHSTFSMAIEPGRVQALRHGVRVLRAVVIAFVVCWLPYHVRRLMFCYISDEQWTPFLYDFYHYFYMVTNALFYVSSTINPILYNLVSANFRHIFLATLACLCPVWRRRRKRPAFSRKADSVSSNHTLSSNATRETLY
# beta cell repl = induces beta-cell replication in MIN6 cells. hit rate 0.29% among 330,000. proliferation, % at 10 µM. MIN6 cells proliferation, ATPlite luminescence, 48 h; cells starved in 0.2% serum; 100% = growth in 10% serum;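 active means compounds whose signal lies at least 3.5 SD above the mean of all wells on their plate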;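 further: 0% = DMSO-treated cells in low-serum medium and 100% = 10% serum control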
# GRK2 inh = inhibitors of human GRK2 displacing RNA aptamer; bead flow cytometry, FAM-aptamer displacement from GRK2; inhibition of aptamer binding, % at 10 µM; hit rate 0.59% among 330,000;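 active means inhibition of aptamer binding above 40%, roughly 3 SD of noise, on plates passing a quality check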;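 further: median bead fluorescence of bound FAM aptamer so fluorescent compounds give negative values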
# GRK2 CP1 = human GRK2 inhibition confirmation, cherry pick 1 | hit rate 4% among 2,000 | AID 504451 | shares compounds with GRK2 inh | aptamer displacement, % at 10 µM | bead-bound GRK2, FAM-aptamer displacement, flow cytometry;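 active means aptamer displacement above 40%, near three times the noise of non-fluorescent compounds, on plates passing quality checks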;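 further: negative values mostly reflect intrinsic compound fluorescence rather than true enhancement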
# Aptamer quench 1 = quenches fluorescent RNA aptamer, GRK2 hit artifact; shares compounds with GRK2 inh; Fluorescent RNA aptamer beads, quenching, flow cytometry; stronger effect = higher value; fluorescence change (kMESF span), kMESF (test concentration not listed); 110 tested, under 10 active; AID 504521;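 active means compounds whose bead fluorescence drops by more than 37 kMESF across the dose range, marking them as dye quenchers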
# FAM quench CP1 = aptamer fluorescence quenching in GRK2 counter-screen; shares compounds with GRK2 inh; Carboxyfluorescein RNA aptamer on beads, flow cytometry quenching; stronger effect = lower value; fluorescence response (% of DMSO), % at 10 µM; 2,000 tested, under 10 active; AID 504580;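 active means compounds that quench the bead-bound fluorescent RNA probe, cutting fluorescence to under half of the solvent control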;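 further: counterscreen run without GRK2 so only probe quenching by compound is measured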
# GRK2 confirm 2 = confirmation of human GRK2 inhibitors binding RNA aptamer site; shares compounds with GRK2 inh; bead-bound GRK2, FAM-aptamer displacement, flow cytometry; inhibition of aptamer binding, % at 10 µM; 360 tested, under 10 active; AID 504782;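 active means inhibition of aptamer binding above 40%, about triple the noise seen with nonglowing compounds, on plates passing quality control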;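 further: negative values mostly come from compounds that fluoresce themselves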
# FAM quench CP2 = counter-screen for GRK2 binding hits: quenchers of fluorescent RNA aptamer; shares compounds with GRK2 inh; 360 tested, under 10 active; fluorescence response vs DMSO, % at 10 µM; carboxyfluorescein RNA aptamer beads, flow cytometry quenching; stronger effect = lower value;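 active means response vs DMSO under 50%, meaning signal dropped by over half, treated as fluorescence quencher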;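 further: labelled aptamer on streptavidin beads without GRK2 as a quench counter-screen; 100% = bead fluorescence of DMSO wells and lower means quenching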
# FAM quench PS1 = counter-screen for GRK2 aptamer binding inhibitors: aptamer fluorescence quenching | shares compounds with GRK2 inh | 35 tested, under 10 active | fluorescence ratio to DMSO, % at 11.1 µM | Bead-bound FAM RNA aptamer fluorescence quenching, flow cytometry; stronger effect = lower value | AID 588496;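 active means compounds that dim the fluorescent label, raw bead signal shifting by over 33 units between lowest and highest dose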
# Active calls of the source: *; nt = no result given.
SMILES,Platelet DG rel,NTR1 ag,beta cell repl,GRK2 inh,GRK2 CP1,FAM quench CP1,others
COc1ccc(NC(=O)CSc2nnc(Cc3ccccc3)c(=O)n2N)c(OC)c1,-1,2,-2,1,nt,nt,
COc1cccc(-c2nn[nH]n2)c1O,3,-1,0,3,nt,nt,
CCc1nc(Nc2cccc(F)c2)c2oc3ccccc3c2n1,2,4,-2,0,nt,nt,
Cc1cc2cc(CN3C(=O)c4ccccc4C3=O)ccc2n1C,-2,-1,-3,46*,34,95,
NC(=O)c1ccc(C2SCC(=O)N2CCc2ccccc2)cc1 (configuration not stated),nt,3,0,1,nt,nt,
CCCCc1cc(=O)oc2c(CN3CCN(C)CC3)c(O)ccc12,-1,0,-2,0,nt,nt,
Cc1cc(Br)c(NC(=O)CN2CCCC2)c(Br)c1,0,-2,0,nt,nt,nt,
COC(=O)CN1C(=O)C2(OCCCO2)c2cc(Br)ccc21,-6,0,1,99*,0,101,
COCCNC(=O)c1c(N)n(-c2ccccc2)c2nc3ccccc3nc12,-4,0,-2,35,0,103,
CC(C)(C)c1ccc(C(=O)NCCC(=O)Nc2cc(Cl)ccc2N2CCOCC2)cc1,nt,18,-7,1,nt,nt,
O=C(NC1CCCCC1)N1CCN(Cc2nc3ccccc3c(=O)[nH]2)CC1,9,0,2,0,nt,nt,GRK2 confirm 2=-6;FAM quench CP2=100
COCCn1cnc2c1c(=O)n(Cc1ccc(C#N)cc1)c(=O)n2Cc1ccccc1,-2,0,0,1,nt,nt,
CCOCCc1nnc(NC(=O)C(C)Oc2ccccc2)s1 (configuration not stated),-13,1,-1,4,nt,nt,
Cc1ccc(S(=O)(=O)N(C)CC(=O)N2CCCCCC2)cc1,-5,1,-1,0,nt,nt,
CC(C)N1C(=O)c2ccccc2C1C(=O)NCCc1ccccc1 (configuration not stated),8,-2,-3,11,1,95,
COc1cc(CCC(=O)NCc2ccc(S(N)(=O)=O)cc2)cc(OC)c1OC,13,1,-4,1,nt,nt,
S=c1[nH]nc(-c2ccc3ccccc3n2)n1-c1cc(Cl)cc(Cl)c1,3,1,-5,2,nt,nt,
O=C(Nc1cccc(S(=O)(=O)N2CCOCC2)c1)C1COc2ccccc2O1 (configuration not stated),nt,0,4,nt,nt,nt,
CC1=C(C(=O)OC(C)C)C(c2cccs2)n2ncnc2N1 (configuration not stated),-25,3,-4,85*,0,100,
NNC(=O)c1ccccc1-n1cccc1,4,0,-2,5,nt,nt,GRK2 confirm 2=10;FAM quench CP2=99
O=C(Nc1ccccc1)c1cn2ccccc2n1,42,0,-5,0,nt,nt,
O=C(O)C1CC(=O)N(c2ccc3c(c2)OCCO3)C1 (configuration not stated),nt,-2,0,61*,40*,97,Aptamer quench 1=-12;FAM quench PS1=101
Cc1c(NS(=O)(=O)c2cccc(C(=O)Nc3ccccc3)c2)c(=O)n(-c2ccccc2)n1C,nt,-1,3,0,nt,nt,
COc1ccc(NC(=O)CSc2nc3c([nH]c4ccccc43)c(=O)n2C)c(OC)c1,1,3,-2,97*,nt,nt,GRK2 confirm 2=0;FAM quench CP2=96
Cc1ccc(S(=O)(=O)c2cc3ccccc3oc2=Nc2ccc3c(c2)OCO3)cc1,4,8,-2,0,nt,nt,
SMILES,Platelet DG rel,NTR1 ag,beta cell repl,GRK2 inh,GRK2 CP1,FAM quench CP1,others
COc1cc(NC(=O)Cn2cnc3c(NCc4ccccc4)ncnc32)cc(OC)c1OC,nt,-1,nt,5,nt,nt,
CC1(C)CC(=O)C2=C(C1)c1c(ccc3ccccc13)NC2c1ccc(OCC(=O)O)cc1 (configuration not stated),-10,0,-5,78*,0,94,
COc1ccc(CCNC(=O)c2ccc3c(c2)N(Cc2ccc(F)cc2)CCS3)c(OC)c1,-3,2,-2,0,nt,nt,
COc1ccc(Cc2nnc(SCC(=O)Nc3ccccc3C)n(N)c2=O)cc1,-3,-1,-1,100*,-4,96,
COc1ccc(C(=O)C(C)OC(=O)CCN2C(=O)C3CC=CCC3C2=O)cc1 (configuration not stated),nt,1,-2,0,nt,nt,
CCc1ccc(NS(=O)(=O)c2c(C(=O)N3CCOCC3)c(C)n(C)c2C)cc1,0,-1,-2,0,nt,nt,
CCN(CC)C(=O)C12CC3CC(CC(Cl)(C3)C1)C2,-3,0,2,2,nt,nt,
CSc1ncccc1C(=O)OCC(=O)c1[nH]c(C)c(C(C)=O)c1C,nt,1,-2,8,nt,nt,
Cc1cc(NS(=O)(=O)c2c(C(=O)N3CCOCC3)c(C)n(C)c2C)ccc1Br,-16,2,-1,45*,-4,103,
Cc1cc(N2CCOCC2)ccc1/C=C1\NC(=O)N(CC(=O)Nc2ccccc2C)C1=O,-2,-1,-3,0,2,100,
CCN(CC)S(=O)(=O)c1cc(NC(=O)Cn2ncc(Cl)c(Cl)c2=O)ccc1C,-1,0,-6,1,nt,nt,
COc1ccc(/C=C2\CCn3c2nc2cc(C(=O)O)ccc2c3=O)cc1,2,-2,-2,41*,nt,nt,GRK2 confirm 2=0;FAM quench CP2=99
O=C(CCNC(=O)c1ccc(Cl)cc1)NCC(c1ccco1)N1CCCC1 (configuration not stated),nt,0,-2,nt,nt,nt,
